The source made the active and inactive calls. Entries that show only a call come without a potency. Unless noted, calls follow the shape of the full dose curve.
Target: KiSS-1 receptor (Homo sapiens) (UniProt Q969F8)
Test: Human kisspeptin (KISS1R) small molecule agonists, calcium flux assay in KISS1R-HEK293 cells (AID 1920064; active = well fitted activation curve with a large enough effect in the repeat runs)
Details: KISS1R-HEK293, calcium flux fluorescence, agonist; series mostly up to 76.8 µM
Method in brief: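 Triplicate 15-concentration series were applied to dye-loaded human KISS1R HEK293 cells, and agonist-evoked calcium fluorescence was captured for 3 min.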

Chain of KiSS-1 receptor (Homo sapiens) (Q969F8 whole entry, looked up): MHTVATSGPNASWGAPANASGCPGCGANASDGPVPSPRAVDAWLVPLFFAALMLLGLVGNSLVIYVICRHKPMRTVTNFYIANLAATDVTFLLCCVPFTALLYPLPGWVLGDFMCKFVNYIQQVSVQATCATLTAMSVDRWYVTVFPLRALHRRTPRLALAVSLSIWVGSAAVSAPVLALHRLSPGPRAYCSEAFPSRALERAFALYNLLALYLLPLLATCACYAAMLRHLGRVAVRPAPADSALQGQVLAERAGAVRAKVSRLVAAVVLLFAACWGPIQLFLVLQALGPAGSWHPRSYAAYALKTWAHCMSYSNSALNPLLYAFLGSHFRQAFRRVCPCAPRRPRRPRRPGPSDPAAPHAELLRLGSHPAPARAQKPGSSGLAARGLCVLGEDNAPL

Compound	Potency
CCC(N)(CO)CO	inactive
CCCCOC(=O)CCS	inactive
CC(=O)S[C@H](C(=O)N[C@H]1Cc2ccccc2[C@H]2CCC[C@@H](C(=O)O)N2C1=O)C(C)C	inactive
CCCCCCCCCOS(=O)(=O)O	inactive
COC(=O)c1ccc([N+](=O)[O-])cc1	inactive
COC(=O)Cc1cccc2ccccc12	inactive
CCCCCCCCCCCC(=O)OC[C@@H](O)[C@H]1OC[C@H](OCCO)[C@H]1OCCO	inactive
CCCCCCCC(=O)OCCCCCC	inactive
CC(=O)NC(Cc1ccccc1)C(=O)O (stereo not drawn)	inactive
Cc1nc2ccccc2s1	inactive
CCO[Si](C)(C)OCC	inactive
Cc1nc(-c2ccc3c(c2)CCN(CCC2CCC(NC(=O)/C=C/c4ccc(F)cc4)CC2)CC3)no1 (stereo not drawn)	inactive
O=C(O)CCS	inactive
CCN(CC#N)c1cccc(C)c1	inactive
CC(C)(C)c1ccc(O)c(C(C)(C)C)c1	inactive
CC12CC3CC(C)(C1)CC(N)(C3)C2	inactive
O=C(/N=N/C(=O)OCc1ccccc1)OCc1ccccc1	inactive
CC(C)C(=O)O	inactive
c1ccc2cc3c4ccccc4c4ccccc4c3cc2c1	inactive
CO[Si](CCCNCCC[Si](OC)(OC)OC)(OC)OC	inactive

Compound	Potency
CCCCCCCCS(=O)(=O)Cl	inactive
C=Cc1ccccn1	inactive
Nc1ccc(S(=O)(=O)Nc2ccc(Cl)nn2)cc1	inactive
COC(=O)c1ccccc1C(=O)O	inactive
CC(=O)SC[C@@H](C)C(=O)N1CCC[C@H]1C(=O)N[C@@H](Cc1ccccc1)C(=O)O	inactive
CCCCCCCCCCCCCC	inactive
COc1cc(/C=C/C(=O)O[C@H]2CC[C@]34C[C@]35CC[C@]3(C)[C@@H]([C@H](C)CCC=C(C)C)CC[C@@]3(C)[C@@H]5CC[C@H]4C2(C)C)ccc1O	inactive
CC/C=C\CCOC(=O)C(C)C	inactive
O=C1CC2CC1C1CCCC21 (stereo not drawn)	inactive
CC1CNCC(C)O1 (stereo not drawn)	inactive
Cc1ccc(C2OC[C@@H]3OC(c4ccc(C)cc4)O[C@H]([C@H](O)CO)[C@@H]3O2)cc1 (stereo partly drawn)	inactive
CCCCC(O)/C=C(C)/C=C/C=C/C(=O)N1CCCC1=O (stereo not drawn)	inactive
CC/C=C\CCO	inactive
O=C(O)c1cc(=O)[nH]c(=O)[nH]1	inactive
CC12CCC(C1)C(C)(C)C2O (stereo not drawn)	inactive
O=C(C(=O)c1ccccc1)c1ccccc1	inactive
CCOC(=O)c1cc(=O)c2c(OCC(COc3cccc4oc(C(=O)OCC)cc(=O)c34)OC(=O)[C@@H](N)CCCCN)cccc2o1	inactive
COc1ccc(C)cc1	inactive
O=S(=O)(O)CCN1CCN(CCO)CC1	inactive

Test system: not listed separately
Test: G protein-coupled receptor (GPCR) small molecule agonists, calcium flux assay: HEK293 wild type cell line counter screen (AID 1920065)
Details: HEK293 WT calcium flux, fluorescence, agonist mode; series mostly up to 57.6 µM
Method in brief: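 Non-specific calcium responders were flagged by adding DMSO-dissolved compounds to dye-loaded cells and reading 480/540 nm fluorescence each second for 3 min; ATP served as positive control.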

Compound	Potency
CCC(N)(CO)CO	inactive
CCCCOC(=O)CCS	inactive
CC(=O)S[C@H](C(=O)N[C@H]1Cc2ccccc2[C@H]2CCC[C@@H](C(=O)O)N2C1=O)C(C)C	inactive
CCCCCCCCCOS(=O)(=O)O	inactive
COC(=O)c1ccc([N+](=O)[O-])cc1	inactive
COC(=O)Cc1cccc2ccccc12	inactive
CCCCCCCCCCCC(=O)OC[C@@H](O)[C@H]1OC[C@H](OCCO)[C@H]1OCCO	inactive
CCCCCCCC(=O)OCCCCCC	inactive
CC(=O)NC(Cc1ccccc1)C(=O)O (stereo not drawn)	inactive
Cc1nc2ccccc2s1	inactive
CCO[Si](C)(C)OCC	inactive
Cc1nc(-c2ccc3c(c2)CCN(CCC2CCC(NC(=O)/C=C/c4ccc(F)cc4)CC2)CC3)no1 (stereo not drawn)	inactive
O=C(O)CCS	inactive
CCN(CC#N)c1cccc(C)c1	inactive
CC(C)(C)c1ccc(O)c(C(C)(C)C)c1	inactive
CC12CC3CC(C)(C1)CC(N)(C3)C2	inactive
O=C(/N=N/C(=O)OCc1ccccc1)OCc1ccccc1	inactive
CC(C)C(=O)O	inactive
c1ccc2cc3c4ccccc4c4ccccc4c3cc2c1	inactive
CO[Si](CCCNCCC[Si](OC)(OC)OC)(OC)OC	inactive

Compound	Potency
CCCCCCCCS(=O)(=O)Cl	inactive
C=Cc1ccccn1	inactive
Nc1ccc(S(=O)(=O)Nc2ccc(Cl)nn2)cc1	inactive
COC(=O)c1ccccc1C(=O)O	inactive
CC(=O)SC[C@@H](C)C(=O)N1CCC[C@H]1C(=O)N[C@@H](Cc1ccccc1)C(=O)O	inactive
CCCCCCCCCCCCCC	inactive
COc1cc(/C=C/C(=O)O[C@H]2CC[C@]34C[C@]35CC[C@]3(C)[C@@H]([C@H](C)CCC=C(C)C)CC[C@@]3(C)[C@@H]5CC[C@H]4C2(C)C)ccc1O	inactive
CC/C=C\CCOC(=O)C(C)C	inactive
O=C1CC2CC1C1CCCC21 (stereo not drawn)	inactive
CC1CNCC(C)O1 (stereo not drawn)	inactive
Cc1ccc(C2OC[C@@H]3OC(c4ccc(C)cc4)O[C@H]([C@H](O)CO)[C@@H]3O2)cc1 (stereo partly drawn)	inactive
CCCCC(O)/C=C(C)/C=C/C=C/C(=O)N1CCCC1=O (stereo not drawn)	inactive
CC/C=C\CCO	inactive
O=C(O)c1cc(=O)[nH]c(=O)[nH]1	inactive
CC12CCC(C1)C(C)(C)C2O (stereo not drawn)	inactive
O=C(C(=O)c1ccccc1)c1ccccc1	inactive
CCOC(=O)c1cc(=O)c2c(OCC(COc3cccc4oc(C(=O)OCC)cc(=O)c34)OC(=O)[C@@H](N)CCCCN)cccc2o1	inactive
COc1ccc(C)cc1	inactive
O=S(=O)(O)CCN1CCN(CCO)CC1	inactive
